Reference: PubChem BioAssay (NCI)
Compounds without any hit were thinned out: in the full panel of roughly 83,000, 20% have a hit.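 Negative percent growth values reflect cell death: -40 means 40% of the cells present at the start died, and -100 means all died.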 Values without a mark were called inactive. Activity calls are given as the source filed them. Rule for the calls: active = growth percent below 10; inactive = the rest.

These compounds were tested on UACC-62 melanoma (assay: NCI-60 one-dose screen, 48 h (100 = growth as untreated, 0 = no growth, -100 = all killed)). Details: 10 µM unless noted.

Compound | growth
C#CCOc1cccc(Nc2ncnc3ccc(NC(=O)CCl)cc23)c1 | -67.5% (active)
Cc1ccc(C(C(N)=O)C(C(N)=O)c2ccccc2)cc1 (stereo not given) | 119%
COc1cc2c(c(OC)c1OC)-c1ccc(OC)c(=O)cc1[C@@H](NC(=O)CCl)CC2 | 20.8%
CCOc1ccc(NC(=O)CSc2oc(-c3ccccc3)nc2S(=O)(=O)c2ccc(F)cc2)cc1 | 62.8%
N#CC1=C(N)Oc2c(sc3c(F)cccc23)C1c1ccc(F)cc1 (stereo not given) | 29.2%
Clc1ccc(Nc2nnc(COc3ccccc3)c3ccccc23)cc1 | -27.7% (active)
Cc1ccc(C2=Nc3c(N)ncnc3NC(c3ccc4c(c3)OCO4)C2)cc1 (stereo not given) | 48.5%
Cc1cc(Cl)ccc1NC(=O)c1cc2ccccc2cc1O | 19.1%
CC(C)n1cnc2c(=S)nc[nH]c21 | 110%
CCOC(=O)CNP(=O)(OC[C@@H](Cc1ccccc1)NC(=O)c1cc2ccccc2s1)Oc1ccccc1 (stereo not given in full) | 71.4%
Brc1ccc2[nH]cc(-c3nonc3-c3c[nH]c4ccccc34)c2c1 | 39.2%
CN(C)CCCC1(c2ccc(F)cc2)OCc2cc(-c3cccc4[nH]ccc34)ccc21 (stereo not given) | 37.5%
C1=C(N2CCCC2)CCC1 | 103%
COc1ccc(C(=S)N2CCN(c3ccccc3Cl)CC2)cc1OC | 89.2%
Cc1cc(=O)[nH]c2c(C#N)cnn12 | 90.7%
CCCCCOc1ccc(C(=O)/C(Br)=C/C(=O)O)cc1 | 90.9%
COc1cc(-c2nc(SCCC(C)C)nc(Nc3ccccc3Cl)c2C#N)cc(OC)c1OC | 81%
CCN(C(=O)N1CCN(c2cc3c(cc2F)c(=O)c(C(=O)O)cn3C2CC2)CC1)c1nc(-c2ccc(Cl)cc2)cs1 | -26.7% (active)
Fc1ccc2[nH]cc(-c3nonc3-c3c[nH]c4ccc(Br)cc34)c2c1 | 28%
N#Cc1cccc(F)c1 | 102%

Compound | growth
Cc1cnc(C(=O)NNc2nc3sc4c(c3c(=O)n2C)C(C)CCC4)cn1 (stereo not given) | -20.8% (active)
O=C(O)[C@@H]1c2ccccc2-c2ccccc2[C@H]1C(=O)O | 96%
CN[C@]12CC3(C=CC(=O)C=C3)O[C@@]1(Cc1ccc(OC)cc1)N(C)C(=O)N2 | -43% (active)
Cc1ccccc1/C=C1\CN(C(=O)OC(C)(C)C)C/C(=C\c2ccccc2C)C1=O | 28.7%
CCc1n(Cc2ccc3ccccc3c2)cc[n+]1Cc1ccc2ccccc2c1 | -43.1% (active)
CCCCCCCCn1ccc2cc(NC(=O)CN3CCN(c4nc(C)cc(Cl)n4)CC3)ccc21 | 76.4%
COc1ccc(-c2nc3c(c(-c4ccccc4)nn3-c3ccccc3)c(-c3ccc(N4CCOCC4)cc3)c2C#N)cc1 | 91.1%
CCC(=C(c1ccc(OCCN2CCCC2)cc1)c1ccc(OCCN2CCCC2)cc1)c1ccc(Cl)cc1 | -46.9% (active)
CCOC(=O)Cn1c(O)c(N=Nc2ccc(S(N)(=O)=O)cc2)c2cc(Br)ccc21 | 83.3%
C=C1C(=O)O[C@H]2[C@H]1CC/C(COC(=O)CCSCCC(=O)OC/C1=C/CC[C@@]3(C)O[C@H]3[C@H]3OC(=O)C(=C)[C@@H]3CC1)=C\CC[C@@]1(C)O[C@@H]21 | -67% (active)
COC(C(=O)[C@@H](O)[C@@H](C)O)[C@@H]1Cc2cc3cc(O[C@H]4C[C@@H](O[C@H]5C[C@@H](O)[C@H](O)C(C)O5)[C@H](O)C(C)O4)c(C)c(O)c3c(O)c2C(=O)[C@H]1O[C@H]1C[C@@H](O[C@H]2C[C@@H](O[C@H]3C[C@@H](O)[C@H](OC)C(C)O3)[C@@H](O)C(C)O2)[C@H](O)C(C)O1 (stereo not given in full) | -35.4% (active)
COC(=O)CNC(=O)[C@H](Cc1ccccc1)NCc1ccncc1 | 99.3%
O=C(O)c1[nH]c(=O)[nH]c(=O)c1[N+](=O)[O-] | 106%
Cc1nnc(NC(=O)c2nc(S(=O)(=O)Cc3ccc(F)cc3)ncc2Cl)s1 | 19.8%
O=C1Nc2ccc(Br)cc2/C1=N/c1n[nH]c(=S)s1 | 93.2%
N#CC1=C(c2ccc(Cl)cc2)Nc2c(c(-c3ccc(Cl)cc3)nn2-c2ccccc2)C12C(=O)Nc1ccc(Cl)cc12 (stereo not given) | 54.6%
O=C1CNC(c2ccccc2)C(c2ccccc2)N1 (stereo not given) | 96.6%
CN1CCN(Cc2ccc3c(NNC(=O)c4ccccc4)nc4cc(F)ccc4n23)CC1 | 4.48% (active)
CC(C)=NNc1ccccn1 | 56.6%
Cc1ccc(/C=N/Nc2nc(Nc3ccccc3)nc(-n3nc(C)cc3C)n2)cc1 | 44.9%

The compounds below were run on LOX IMVI melanoma in the same assay as above. Details: 10 µM unless noted.

Compound | growth
C#CCOc1cccc(Nc2ncnc3ccc(NC(=O)CCl)cc23)c1 | -75.4% (active)
Cc1ccc(C(C(N)=O)C(C(N)=O)c2ccccc2)cc1 (stereo not given) | 108%
COc1cc2c(c(OC)c1OC)-c1ccc(OC)c(=O)cc1[C@@H](NC(=O)CCl)CC2 | -18.2% (active)
CCOc1ccc(NC(=O)CSc2oc(-c3ccccc3)nc2S(=O)(=O)c2ccc(F)cc2)cc1 | 74.1%
N#CC1=C(N)Oc2c(sc3c(F)cccc23)C1c1ccc(F)cc1 (stereo not given) | 32.2%
Clc1ccc(Nc2nnc(COc3ccccc3)c3ccccc23)cc1 | -62% (active)
Cc1ccc(C2=Nc3c(N)ncnc3NC(c3ccc4c(c3)OCO4)C2)cc1 (stereo not given) | 59.3%
Cc1cc(Cl)ccc1NC(=O)c1cc2ccccc2cc1O | 28.9%
CC(C)n1cnc2c(=S)nc[nH]c21 | 93.7%
CCOC(=O)CNP(=O)(OC[C@@H](Cc1ccccc1)NC(=O)c1cc2ccccc2s1)Oc1ccccc1 (stereo not given in full) | 76.2%
Brc1ccc2[nH]cc(-c3nonc3-c3c[nH]c4ccccc34)c2c1 | 2.2% (active)
CN(C)CCCC1(c2ccc(F)cc2)OCc2cc(-c3cccc4[nH]ccc34)ccc21 (stereo not given) | -92.1% (active)
C1=C(N2CCCC2)CCC1 | 97.4%
COc1ccc(C(=S)N2CCN(c3ccccc3Cl)CC2)cc1OC | 92.7%
Cc1cc(=O)[nH]c2c(C#N)cnn12 | 101%
CCCCCOc1ccc(C(=O)/C(Br)=C/C(=O)O)cc1 | 86.4%
COc1cc(-c2nc(SCCC(C)C)nc(Nc3ccccc3Cl)c2C#N)cc(OC)c1OC | 101%
CCN(C(=O)N1CCN(c2cc3c(cc2F)c(=O)c(C(=O)O)cn3C2CC2)CC1)c1nc(-c2ccc(Cl)cc2)cs1 | 5.32% (active)
Fc1ccc2[nH]cc(-c3nonc3-c3c[nH]c4ccc(Br)cc34)c2c1 | -53.9% (active)
N#Cc1cccc(F)c1 | 107%

Compound | growth
Cc1cnc(C(=O)NNc2nc3sc4c(c3c(=O)n2C)C(C)CCC4)cn1 (stereo not given) | -17.5% (active)
O=C(O)[C@@H]1c2ccccc2-c2ccccc2[C@H]1C(=O)O | 99.3%
CN[C@]12CC3(C=CC(=O)C=C3)O[C@@]1(Cc1ccc(OC)cc1)N(C)C(=O)N2 | -50% (active)
Cc1ccccc1/C=C1\CN(C(=O)OC(C)(C)C)C/C(=C\c2ccccc2C)C1=O | -62.4% (active)
CCc1n(Cc2ccc3ccccc3c2)cc[n+]1Cc1ccc2ccccc2c1 | 1.9% (active)
CCCCCCCCn1ccc2cc(NC(=O)CN3CCN(c4nc(C)cc(Cl)n4)CC3)ccc21 | 99.6%
COc1ccc(-c2nc3c(c(-c4ccccc4)nn3-c3ccccc3)c(-c3ccc(N4CCOCC4)cc3)c2C#N)cc1 | 92.2%
CCC(=C(c1ccc(OCCN2CCCC2)cc1)c1ccc(OCCN2CCCC2)cc1)c1ccc(Cl)cc1 | -90.3% (active)
CCOC(=O)Cn1c(O)c(N=Nc2ccc(S(N)(=O)=O)cc2)c2cc(Br)ccc21 | 86%
C=C1C(=O)O[C@H]2[C@H]1CC/C(COC(=O)CCSCCC(=O)OC/C1=C/CC[C@@]3(C)O[C@H]3[C@H]3OC(=O)C(=C)[C@@H]3CC1)=C\CC[C@@]1(C)O[C@@H]21 | -79.3% (active)
COC(C(=O)[C@@H](O)[C@@H](C)O)[C@@H]1Cc2cc3cc(O[C@H]4C[C@@H](O[C@H]5C[C@@H](O)[C@H](O)C(C)O5)[C@H](O)C(C)O4)c(C)c(O)c3c(O)c2C(=O)[C@H]1O[C@H]1C[C@@H](O[C@H]2C[C@@H](O[C@H]3C[C@@H](O)[C@H](OC)C(C)O3)[C@@H](O)C(C)O2)[C@H](O)C(C)O1 (stereo not given in full) | -8.28% (active)
COC(=O)CNC(=O)[C@H](Cc1ccccc1)NCc1ccncc1 | 103%
O=C(O)c1[nH]c(=O)[nH]c(=O)c1[N+](=O)[O-] | 105%
Cc1nnc(NC(=O)c2nc(S(=O)(=O)Cc3ccc(F)cc3)ncc2Cl)s1 | 13.6%
O=C1Nc2ccc(Br)cc2/C1=N/c1n[nH]c(=S)s1 | 90.3%
N#CC1=C(c2ccc(Cl)cc2)Nc2c(c(-c3ccc(Cl)cc3)nn2-c2ccccc2)C12C(=O)Nc1ccc(Cl)cc12 (stereo not given) | 41.5%
O=C1CNC(c2ccccc2)C(c2ccccc2)N1 (stereo not given) | 92.1%
CN1CCN(Cc2ccc3c(NNC(=O)c4ccccc4)nc4cc(F)ccc4n23)CC1 | 7.25% (active)
CC(C)=NNc1ccccn1 | 29.7%
Cc1ccc(/C=N/Nc2nc(Nc3ccccc3)nc(-n3nc(C)cc3C)n2)cc1 | 32.6%
